Data taken from PubChem BioAssay AID1159580 (chemical genetic matrix, 2015).
The whole screen tested about 5,500 compounds, of which about 2,000 (36%) were called active. Not shown: some 18% with an inconclusive outcome. Cut-off read from the data, not from the text of the source: active = normalized growth mostly below about 0.91 (no sharp cut-off); inconclusive = no clear call, values can overlap the other calls; inactive = mostly above about 0.92. The list shows a part of the results.

Test: chemical genetic growth profiling, strain panel (AID 1159580);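 note: tested at 20 µM; growth read once vehicle control cultures reached saturation at 30 °C; 1 = growth at the plate median or of vehicle wells; lower values mean less growth of the strain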
Conditions: growth OD
[1] = S. cerevisiae deletion strains, locus YAR019C, strain CDC15, hits give low values
[2] = S. cerevisiae deletion strains, locus YBL105C, strain PKC1, hits give low values
[3] = S. cerevisiae deletion strains, locus YBR135W, strain CKS1, hits give low values
[4] = S. cerevisiae deletion strains, locus YBR136W, strain MEC1, hits give low values
[5] = S. cerevisiae deletion strains, locus YBR160W, strain CDC28, hits give low values
[6] = S. cerevisiae deletion strains, locus YDL017W, strain CDC7, hits give low values
[7] = S. cerevisiae deletion strains, locus YDL028C, strain MPS1, hits give low values
[8] = S. cerevisiae deletion strains, locus YDL101C, strain DUN1, hits give low values
[9] = S. cerevisiae deletion strains, locus YDL108W, strain KIN28, hits give low values
[10] = S. cerevisiae deletion strains, locus YDL132W, strain cdc53, hits give low values
[11] = S. cerevisiae deletion strains, locus YDL214C, strain PRR2, hits give low values
[12] = S. cerevisiae deletion strains, locus YDR052C, strain DBF4, hits give low values
[13] = S. cerevisiae deletion strains, locus YDR054C, strain cdc34, hits give low values
[14] = S. cerevisiae deletion strains, locus YDR226W, strain ADK1, hits give low values
[15] = S. cerevisiae deletion strains, locus YDR477W, strain SNF1, hits give low values
[16] = S. cerevisiae deletion strains, locus YER123W, strain YCK3, hits give low values
[17] = S. cerevisiae deletion strains, locus YER133W, strain GLC7, hits give low values
[18] = S. cerevisiae deletion strains, locus YFL009W, strain cdc4, hits give low values
[19] = S. cerevisiae deletion strains, locus YFL029C, strain CAK1, hits give low values
[20] = S. cerevisiae deletion strains, locus YFR003C, strain YPI1, hits give low values
[21] = S. cerevisiae deletion strains, locus YFR019W, strain FAB1, hits give low values
[22] = S. cerevisiae deletion strains, locus YFR028C, strain CDC14, hits give low values
[23] = S. cerevisiae deletion strains, locus YGR040W, strain KSS1, hits give low values
[24] = S. cerevisiae deletion strains, locus YGR052W, strain FMP48, hits give low values
[25] = S. cerevisiae deletion strains, locus YGR092W, strain DBF2, hits give low values
[26] = S. cerevisiae deletion strains, locus YHR030C, strain SLT2, hits give low values
[27] = S. cerevisiae deletion strains, locus YHR079C, strain IRE1, hits give low values
[28] = S. cerevisiae deletion strains, locus YHR082C, strain KSP1, hits give low values
[29] = S. cerevisiae deletion strains, locus YHR205W, strain SCH9, hits give low values
[30] = S. cerevisiae deletion strains, locus YIL147C, strain SLN1, hits give low values
[31] = S. cerevisiae deletion strains, locus YJL095W, strain BCK1, hits give low values
[32] = S. cerevisiae deletion strains, locus YJL128C, strain PBS2, hits give low values
[33] = S. cerevisiae deletion strains, locus YJL157C, strain FAR1, hits give low values
[34] = S. cerevisiae deletion strains, locus YJR016C, strain ILV3, hits give low values
[35] = S. cerevisiae deletion strains, locus YJR066W, strain TOR1 (second series), hits give low values
[36] = S. cerevisiae deletion strains, locus YJR066W, strain TOR1, hits give low values
[37] = S. cerevisiae deletion strains, locus YKL048C, strain ELM1, hits give low values
[38] = S. cerevisiae deletion strains, locus YKL067W, strain YNK1, hits give low values
[39] = S. cerevisiae deletion strains, locus YKL101W, strain HSL1, hits give low values
[40] = S. cerevisiae deletion strains, locus YKL193C, strain SDS22, hits give low values
[41] = S. cerevisiae deletion strains, locus YKL203C, strain TOR2, hits give low values
[42] = S. cerevisiae deletion strains, locus YLR113W, strain HOG1, hits give low values
[43] = S. cerevisiae deletion strains, locus YLR133W, strain CKI1, hits give low values
[44] = S. cerevisiae deletion strains, locus YLR403W, strain SFP1, hits give low values
[45] = S. cerevisiae deletion strains, locus YML070W, strain DAK1, hits give low values
[46] = S. cerevisiae deletion strains, locus YMR001C, strain CDC5, hits give low values
[47] = S. cerevisiae deletion strains, locus YMR205C, strain PFK2 (second series), hits give low values
[48] = S. cerevisiae deletion strains, locus YMR277W, strain FCP1, hits give low values
[49] = S. cerevisiae deletion strains, locus YNL006W, strain LST8, hits give low values
[50] = S. cerevisiae deletion strains, locus YNL020C, strain ARK1, hits give low values
[51] = S. cerevisiae deletion strains, locus YNL161W, strain CBK1, hits give low values
[52] = S. cerevisiae deletion strains, locus YNL183C, strain NPR1, hits give low values
[53] = S. cerevisiae deletion strains, locus YNL207W, strain RIO2, hits give low values
[54] = S. cerevisiae deletion strains, locus YNL222W, strain SSU72, hits give low values
[55] = S. cerevisiae deletion strains, locus YNL307C, strain MCK1 (second series), hits give low values
[56] = S. cerevisiae deletion strains, locus YOL078W, strain AVO1, hits give low values
[57] = S. cerevisiae deletion strains, locus YOL136C, strain PFK27, hits give low values
[58] = S. cerevisiae deletion strains, locus YOR061W, strain CKA2, hits give low values
[59] = S. cerevisiae deletion strains, locus YOR119C, strain RIO1, hits give low values
[60] = S. cerevisiae deletion strains, locus YOR231W, strain MKK1, hits give low values
[61] = S. cerevisiae deletion strains, locus YOR329C, strain SCD5, hits give low values
[62] = S. cerevisiae deletion strains, locus YPL031C, strain PHO85, hits give low values
[63] = S. cerevisiae deletion strains, locus YPL153C, strain RAD53, hits give low values
[64] = S. cerevisiae deletion strains, locus YPL204W, strain HRR25, hits give low values
[65] = S. cerevisiae deletion strains, locus YPL209C, strain IPL1, hits give low values
[66] = S. cerevisiae deletion strains, locus YPL256C, strain CLN2, hits give low values
[67] = S. cerevisiae deletion strains, locus YPR025C, strain CCL1, hits give low values
[68] = S. cerevisiae deletion strains, locus YPR106W, strain ISR1, hits give low values
[69] = S. cerevisiae deletion strains, locus YPR111W, strain DBF20, hits give low values
[70] = S. cerevisiae deletion strains, strain NNK1, hits give low values
[71] = S. cerevisiae deletion strains, strain TSCII, hits give low values
[72] = S. cerevisiae deletion strains, locus YAL013W, strain DEP1, hits give low values
[73] = S. cerevisiae deletion strains, locus YBR229C, strain ROT2, hits give low values
[74] = S. cerevisiae deletion strains, locus YCL061C, strain MRC1, hits give low values
[75] = S. cerevisiae deletion strains, locus YDL134C, strain PPH21, hits give low values
[76] = S. cerevisiae deletion strains, locus YDR150W, strain NUM1, hits give low values
[77] = S. cerevisiae deletion strains, locus YEL061C, strain CIN8, hits give low values
[78] = S. cerevisiae deletion strains, locus YGR078C, strain PAC10, hits give low values
[79] = S. cerevisiae deletion strains, locus YHR087W, strain rtc3, hits give low values
[80] = S. cerevisiae deletion strains, locus YJR043C, strain POL32, hits give low values
[81] = S. cerevisiae deletion strains, locus YJR075W, strain HOC1, hits give low values
[82] = S. cerevisiae deletion strains, locus YLR039C, strain RIC1, hits give low values
[83] = S. cerevisiae deletion strains, locus YLR058C, strain SHM2 (second series), hits give low values
[84] = S. cerevisiae deletion strains, locus YLR085C, strain ARP6, hits give low values
[85] = S. cerevisiae deletion strains, locus YLR262C, strain YPT6, hits give low values
[86] = S. cerevisiae deletion strains, locus YML094W, strain GIM5, hits give low values
[87] = S. cerevisiae deletion strains, locus YMR219W, strain ESC1, hits give low values
[88] = S. cerevisiae deletion strains, locus YMR263W, strain SAP30, hits give low values
[89] = S. cerevisiae deletion strains, locus YNL153C, strain GIM3, hits give low values
[90] = S. cerevisiae deletion strains, locus YNL298W, strain CLA4 (second series), hits give low values
[91] = S. cerevisiae deletion strains, locus YNL322C, strain KRE1, hits give low values
[92] = S. cerevisiae deletion strains, locus YNR030W, strain Alg12, hits give low values
[93] = S. cerevisiae deletion strains, locus YOL006C, strain TOP1, hits give low values
[94] = S. cerevisiae deletion strains, locus YPL055C, strain LGE1, hits give low values
[95] = S. cerevisiae deletion strains, locus YPL241C, strain CIN2, hits give low values
[96] = S. cerevisiae deletion strains, locus YPR135W, strain CTF4, hits give low values

Measured: normalized growth

Cc1cc(C(=O)O/N=C(/N)CSc2ncccc2C(F)(F)F)no1
active: [42] 0.789 | [66] 0.824
inactive: [1] 0.997 | [2] 0.993 | [3] 0.994 | [4] 0.992 | [5] 0.988 | [6] 0.995 | [7] 0.993 | [8] 1.01 | [9] 0.996 | [10] 0.99 | [11] 0.999 | [12] 0.998 | [13] 0.989 | [14] 0.991 | [15] 1 | [16] 1.01 | [17] 1.01 | [18] 0.999 | [19] 0.998 | [20] 0.993 | [21] 1 | [22] 0.994 | [23] 1.02 | [24] 0.995 | [25] 1.02 | [26] 0.957 | [27] 0.772 | [28] 1.17 | [29] 1 | [30] 0.991 | [31] 0.841 | [32] 0.983 | [33] 1.01 | [34] 0.997 | [35] 1 | [36] 1.14 | [37] 1.01 | [38] 0.993 | [39] 1 | [40] 0.989 | [41] 1.08 | [43] 1.01 | [44] 1.02 | [45] 0.995 | [46] 0.997 | [47] 1.02 | [48] 0.994 | [49] 0.999 | [50] 1.01 | [51] 0.996 | [52] 0.933 | [53] 0.997 | [54] 0.978 | [55] 1.01 | [56] 0.998 | [57] 1.01 | [58] 1.02 | [59] 1.04 | [60] 0.792 | [61] 0.995 | [62] 1 | [63] 0.997 | [64] 1.01 | [65] 0.992 | [67] 0.999 | [68] 0.997 | [69] 0.993 | [70] 1.01 | [71] 0.99

N/C(=N/OS(=O)(=O)c1ccc(Cl)cc1)c1ccc(C(F)(F)F)cc1
inactive: [72] 0.957 | [73] 0.978 | [74] 0.946 | [8] 0.958 | [75] 0.978 | [76] 0.96 | [77] 0.997 | [78] 0.971 | [26] 0.915 | [79] 1.01 | [80] 0.97 | [81] 0.955 | S. cerevisiae deletion strains, locus YKL190W, strain CNB1, hits give low values 0.981 | [82] 0.969 | [83] 0.976 | [84] 0.968 | [85] 0.999 | [86] 0.985 | [87] 0.99 | [88] 0.991 | [89] 0.976 | [90] 0.943 | [91] 0.967 | [92] 0.971 | [93] 0.897 | [94] 1.02 | [95] 0.965 | [96] 0.847 | S. cerevisiae strains, strain wild type, hits give low values 0.973

Cc1ccc(C(=O)O/N=C(/N)CSc2ncccc2C(F)(F)F)cc1
active: [42] 0.828
inactive: [1] 1 | [2] 1.01 | [3] 1 | [4] 1.01 | [5] 1 | [6] 1.01 | [7] 0.989 | [8] 1 | [9] 1 | [10] 1.01 | [11] 0.991 | [12] 1.01 | [13] 1.01 | [14] 1.02 | [15] 0.994 | [16] 0.995 | [17] 0.976 | [18] 0.994 | [19] 1 | [20] 1 | [21] 0.955 | [22] 1.01 | [23] 0.998 | [24] 1.02 | [25] 1 | [26] 0.982 | [27] 0.793 | [28] 1.19 | [29] 0.988 | [30] 1.01 | [31] 0.887 | [32] 0.988 | [33] 0.997 | [34] 1.01 | [35] 0.975 | [36] 1.16 | [37] 0.991 | [38] 0.996 | [39] 1 | [40] 1.01 | [41] 1.07 | [43] 1 | [44] 0.976 | [45] 0.988 | [46] 1.01 | [47] 0.993 | [48] 1.01 | [49] 1.01 | [50] 1 | [51] 1.01 | [52] 0.951 | [53] 1.02 | [54] 1 | [55] 1.01 | [56] 1 | [57] 0.994 | [58] 0.982 | [59] 1.02 | [60] 0.821 | [61] 1.01 | [62] 1 | [63] 0.984 | [64] 0.994 | [65] 1.01 | [66] 0.884 | [67] 1 | [68] 1.01 | [69] 1 | [70] 1.02 | [71] 1.01

CC(C)(C)C(=O)N1CCN(c2ncccc2C(F)(F)F)CC1
inactive: [72] 0.988 | [73] 0.983 | [74] 0.998 | [8] 0.977 | [75] 0.967 | [76] 0.983 | [77] 0.96 | [78] 0.979 | [26] 0.853 | [79] 0.973 | [80] 0.997 | [81] 0.983 | [82] 0.914 | [83] 0.989 | [84] 0.941 | [85] 0.865 | [86] 0.939 | [87] 0.99 | [88] 1.02 | [89] 0.992 | [90] 0.966 | [91] 0.974 | [92] 0.963 | [93] 0.871 | [94] 0.959 | [95] 0.999 | [96] 0.787
